Active and inactive are the calls of the source.
Tests used:
[1] = E. coli DRC41 culture turbidity changes, primary screen, E. coli filamentation inducer project, strain DRC41, OD650, 48 h (AID 1152);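 note: E. coli MC1000 strain DRC41 lacking acrAB efflux pump and sulA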; conditions: E. coli DRC41 (acrAB sulA), higher = more signal, called active from +8 up or from −8 down
[2] = small-molecule binders of probe aLefty1, primary screen, biochemical, small-molecule microarray, 635/667 nm fluorescence (AID 1153); conditions: higher = more signal;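 note: score merges spot fluorescence with signal-to-noise ratio from the scanned slide images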
[3] = PSAC antagonists in infected red cells, primary screen, cell-based, P. falciparum Indochina, OD700, 1 h (AID 1154); conditions: P. falciparum Indochina infected RBC osmotic lysis, higher = more signal, called active from +8 up or from −8 down
[4] = PSAC antagonists in infected red cells, primary screen, cell-based, P. falciparum Indochina, OD700, 2 h (AID 1155);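 note: lysis reports solute entry through the parasite surface anion channel PSAC; channel blockers reduce lysis of infected cells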; conditions: P. falciparum Indochina infected erythrocytes, osmotic lysis OD700; higher = more signal, called active from +8 up or from −8 down
[5] = osmotic lysis modulators in infected erythrocytes, primary screen, PSAC antagonist project, cell-based, P. falciparum Indochina, OD700, 3 h (AID 1156); conditions: higher = more signal, called active from +8 up or from −8 down
[6] = PSAC antagonists in infected red cells, primary screen, cell-based, P. falciparum Indochina, OD700, 18 h (AID 1157); conditions: P. falciparum Indochina infected erythrocytes, osmotic lysis OD700, 18 h; higher = more signal, called active from +8 up or from −8 down
[7] = modulators of S6 phosphorylation in cells, primary screen, cell-based, A549, cytoblot, luminescence, serum-stimulated (AID 1158); conditions: A549 phospho-S6 cytoblot, 5 h, higher = more signal;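 note: serum-stimulated A549 lung adenocarcinoma cells; signal is phosphorylated S6 detected by cytoblot immunostaining with HRP secondary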
[8] = target: NADPH oxidase 2 (Homo sapiens) (UniProt P04839); test: NOX2-dependent H2O2 signal modulators, primary screen, NOX inhibitor project, cell-based, HEK293-NOX2, PMA-stimulated, Amplex Red fluorescence (AID 1159); conditions: 45 min, higher = more signal, called active from +8 up or from −8 down; note: test concentration not given here
[9] = target: NADPH oxidase 4 (Homo sapiens) (UniProt Q9NPH5); test: NOX4-dependent H2O2 signal modulators, primary screen, NOX inhibitor project, cell-based, HEK293-NOX4, tetracycline-induced, Amplex Red fluorescence (AID 1160); conditions: 45 min, higher = more signal, called active from +8 up or from −8 down
[10] = target: NADPH oxidase 5 (Homo sapiens) (UniProt Q96PH1); test: NOX5-dependent H2O2 signal modulators, primary screen, NOX inhibitor project, cell-based, HEK293-NOX5, Amplex Red fluorescence (AID 1161); conditions: HEK293-NOX5, ionomycin, 45 min, higher = more signal
Sequence of NADPH oxidase 5 (Homo sapiens) (Q96PH1 whole entry, looked up): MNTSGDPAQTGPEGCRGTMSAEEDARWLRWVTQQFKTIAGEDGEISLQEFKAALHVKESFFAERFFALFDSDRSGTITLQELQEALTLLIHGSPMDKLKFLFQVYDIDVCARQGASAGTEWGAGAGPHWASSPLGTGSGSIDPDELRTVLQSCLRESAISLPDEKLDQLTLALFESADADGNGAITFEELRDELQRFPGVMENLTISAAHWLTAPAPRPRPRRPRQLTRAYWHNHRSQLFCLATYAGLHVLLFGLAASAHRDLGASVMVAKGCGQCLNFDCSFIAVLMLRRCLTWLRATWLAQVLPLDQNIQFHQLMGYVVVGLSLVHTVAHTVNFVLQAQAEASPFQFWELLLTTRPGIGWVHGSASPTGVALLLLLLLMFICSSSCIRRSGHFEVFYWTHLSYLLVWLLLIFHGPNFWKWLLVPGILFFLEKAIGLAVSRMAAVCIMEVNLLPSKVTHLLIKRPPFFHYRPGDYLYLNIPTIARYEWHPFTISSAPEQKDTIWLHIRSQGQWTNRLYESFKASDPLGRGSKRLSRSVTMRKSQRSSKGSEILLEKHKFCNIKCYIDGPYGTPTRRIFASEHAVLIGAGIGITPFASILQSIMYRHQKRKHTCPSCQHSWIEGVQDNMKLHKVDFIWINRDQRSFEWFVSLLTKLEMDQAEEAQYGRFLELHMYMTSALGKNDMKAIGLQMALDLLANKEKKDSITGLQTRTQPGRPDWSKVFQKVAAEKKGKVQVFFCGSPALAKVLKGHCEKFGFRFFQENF

Sequence of NADPH oxidase 4 (Homo sapiens) (Q9NPH5 whole entry, looked up): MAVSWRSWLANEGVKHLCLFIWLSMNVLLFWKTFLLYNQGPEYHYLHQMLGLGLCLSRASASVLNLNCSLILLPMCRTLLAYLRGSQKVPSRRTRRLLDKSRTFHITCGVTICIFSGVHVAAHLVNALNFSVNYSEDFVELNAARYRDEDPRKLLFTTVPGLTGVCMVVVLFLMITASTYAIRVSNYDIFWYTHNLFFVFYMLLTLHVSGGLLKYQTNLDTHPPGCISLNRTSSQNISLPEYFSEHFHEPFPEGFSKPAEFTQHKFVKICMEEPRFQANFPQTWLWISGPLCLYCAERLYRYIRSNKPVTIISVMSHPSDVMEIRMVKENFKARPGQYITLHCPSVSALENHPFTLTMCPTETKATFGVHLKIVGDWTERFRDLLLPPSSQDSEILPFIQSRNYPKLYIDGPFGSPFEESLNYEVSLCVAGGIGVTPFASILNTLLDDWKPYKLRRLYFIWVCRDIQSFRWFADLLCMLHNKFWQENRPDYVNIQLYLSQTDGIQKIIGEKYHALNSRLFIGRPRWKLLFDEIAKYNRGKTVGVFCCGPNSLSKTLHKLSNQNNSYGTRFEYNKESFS
Sequence of NADPH oxidase 2 (Homo sapiens) (P04839 whole entry, looked up): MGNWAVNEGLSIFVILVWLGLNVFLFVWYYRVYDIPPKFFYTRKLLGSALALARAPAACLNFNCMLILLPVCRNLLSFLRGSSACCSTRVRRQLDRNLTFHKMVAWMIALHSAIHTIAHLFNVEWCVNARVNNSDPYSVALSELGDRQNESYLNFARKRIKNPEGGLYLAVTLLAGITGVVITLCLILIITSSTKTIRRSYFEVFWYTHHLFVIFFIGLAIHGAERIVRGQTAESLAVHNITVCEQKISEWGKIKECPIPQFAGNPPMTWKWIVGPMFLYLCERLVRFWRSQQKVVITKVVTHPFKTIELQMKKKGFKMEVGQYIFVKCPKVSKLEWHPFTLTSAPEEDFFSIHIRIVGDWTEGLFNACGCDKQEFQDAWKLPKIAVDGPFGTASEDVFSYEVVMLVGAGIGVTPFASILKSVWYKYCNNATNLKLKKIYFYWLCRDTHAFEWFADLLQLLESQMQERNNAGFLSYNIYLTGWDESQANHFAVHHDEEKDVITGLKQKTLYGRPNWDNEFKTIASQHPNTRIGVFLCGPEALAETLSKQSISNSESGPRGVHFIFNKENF

SMILES	z-score [1]	composite z-score [2]	z-score [3]	z-score [4]	z-score [5]	z-score [6]	z-score [7]	z-score [8]	z-score [9]	z-score [10]
COCCOC(=O)N1C(=O)[C@@]2(c3cc(C#CCNC(N)=O)ccc31)[C@H](c1ccc(OCCO)cc1)N1[C@H](c3ccccc3)[C@H](c3ccccc3)OC(=O)[C@H]1[C@@H]2C(=O)NC[C@H](O)c1ccccc1	0.402 (inactive)	0.119	1.65 (inactive)	1.1 (inactive)	0.624 (inactive)	0.457 (inactive)	-0.144	2.22 (inactive)	1.06 (inactive)	-0.137
CC=CC(O)C1C=CC2C(=O)NC(=O)C2N1Nc1ccccn1 (stereo not given)	-0.576 (inactive)	-0.0061	-0.335 (inactive)	-0.0554 (inactive)	0.0091 (inactive)	0.998 (inactive)	-0.966	-1.39 (inactive)	-1.87 (inactive)	-1.74
COC(=O)[C@@]1(Cc2ccc(OC)cc2)[C@H]2c3cc(C(=O)N4CCCC4)n(Cc4ccc(S(C)(=O)=O)cc4)c3C[C@H]2CN1C(=O)c1ccccc1	-1.08 (inactive)	0.315	2.29 (inactive)	0.326 (inactive)	0.6 (inactive)	0.617 (inactive)	-0.688	0.385 (inactive)	-0.389 (inactive)	-1.7
[N-]=[N+]=NCc1ccccc1[C@H]1OC(c2ccc(OCCCO)cc2)=N[C@@]1(CCS(=O)(=O)c1ccccc1)C(=O)NCc1ccccc1	1.14 (inactive)	-0.271	25 (active)	8.39 (active)	1.49 (inactive)	1.38 (inactive)	0.127	2.27 (inactive)	0.837 (inactive)	-0.887
C=CCC(OC(C)=O)[C@@H]1[C@@H](N(Cc2ccc(-c3cccc(C(F)(F)F)c3)o2)C(=O)c2cccc3ccccc23)c2cc(OCCCO)ccc2N1C(=O)Cc1ccc(OC)cc1 (stereo not given in full)	0.386 (inactive)	-0.0818	1.62 (inactive)	0.753 (inactive)	1.94 (inactive)	0.702 (inactive)	0.461	-3.21 (inactive)	-1.73 (inactive)	-1.49
CC(C)OC(=O)CC(=O)CC(O)c1ccc([N+](=O)[O-])cc1 (stereo not given)	-0.314 (inactive)	0.0509	1.92 (inactive)	0.586 (inactive)	0.0451 (inactive)	0.438 (inactive)	-0.243	0.0696 (inactive)	0.66 (inactive)	0.39
CN(C)CCCC[C@@H]1NC(=O)[C@@H]2C[C@H](C(=O)O)[C@H](c3cccc(OCCO)c3)N2C1=O	0.408 (inactive)	-0.147	2.07 (inactive)	0.2 (inactive)	-0.725 (inactive)	-0.0176 (inactive)	-0.564	1.11 (inactive)	0.306 (inactive)	1.18
CCCNC(=O)[C@@]1(Sc2ccc(C)cc2)CC(=O)N(C2CCCCC2)[C@@H]1c1ccc(CO)cc1I	-0.629 (inactive)	-0.525	4.93 (inactive)	0.465 (inactive)	0.0133 (inactive)	0.376 (inactive)	-0.328	0.82 (inactive)	0.142 (inactive)	1.61
COCCOC(=O)N1C(=O)[C@@]2(c3cc(C#CC4=CCCCC4)ccc31)[C@H](C(=O)N1CCCCCCC1)[C@H]1C(=O)O[C@H](c3ccccc3)[C@H](c3ccccc3)N1[C@@H]2c1ccc(OCCO)cc1	-1.1 (inactive)	1.88	4.58 (inactive)	1.19 (inactive)	-0.26 (inactive)	0.481 (inactive)	0.118	0.983 (inactive)	0.567 (inactive)	-0.934
CC(C)C(=C=CC[C@@H](O)c1cccc(OCCO)c1)C[C@@H](O)c1ccccn1	0.599 (inactive)	0.0502	8.55 (active)	0.809 (inactive)	0.489 (inactive)	0.527 (inactive)	0.0722	-1.37 (inactive)	-0.666 (inactive)	-1.45
COc1ccc(C#Cc2ccc3c(c2)[C@]2(C(=O)N3)[C@H](C(=O)Nc3nc4ccccc4s3)[C@H]3C(=O)O[C@H](c4ccccc4)[C@H](c4ccccc4)N3[C@@H]2c2ccccc2OCCO)cc1	2.86 (inactive)	-0.118	2.32 (inactive)	2.07 (inactive)	-0.279 (inactive)	-0.442 (inactive)	0.81	1.91 (inactive)	-0.0532 (inactive)	0.268
O=C(CS)NCCCCCCNC(=O)[C@@H]1C[C@@H]2C(=O)NCC(=O)N2[C@@H]1c1ccc(O)cc1	1.58 (inactive)	0.0341	2.54 (inactive)	-0.164 (inactive)	1.62 (inactive)	-1.41 (inactive)	2.85	0.266 (inactive)	0.147 (inactive)	1.51
[N-]=[N+]=Nc1ccccc1C[C@]1(C(=O)NCc2ccccc2)COC(c2ccc(OCCCO)cc2)=N1	0.325 (inactive)	-0.442	30.8 (active)	30.8 (active)	3.25 (inactive)	3.49 (inactive)	-0.351	-3.07 (inactive)	-1.03 (inactive)	-1.91
CC(C)C[C@@H]1NC(=O)[C@@H]2C[C@H](C(=O)NCCCCCC[N+](C)(C)C)[C@H](c3cccc(OCCO)c3)N2C1=O	-0.407 (inactive)	0.22	6.26 (inactive)	1.35 (inactive)	-0.953 (inactive)	0.376 (inactive)	-0.797	2.3 (inactive)	1.31 (inactive)	2.51
CO[C@H]1O[C@H](CO)[C@@H](OC(=O)c2ccc(Br)cc2)[C@@H]2OC(=O)[C@H](Cc3ccccc3)C/C=C/C[C@@H](Cc3ccccc3)C(=O)O[C@@H]12	2.28 (inactive)	-0.715	2.36 (inactive)	-0.765 (inactive)	-1.53 (inactive)	-1.02 (inactive)	1.92	-4.18 (inactive)	-0.416 (inactive)	-1.82
COc1cc(CO)cc(I)c1O[C@H]1C=C(C(=O)NCCO)C[C@@H](NCC2CCCCC2)[C@@H]1O	2.19 (inactive)	-0.313	1.35 (inactive)	0.94 (inactive)	0.996 (inactive)	0.183 (inactive)	1.06	0.132 (inactive)	0.97 (inactive)	1.04
[N-]=[N+]=NCc1ccccc1[C@@H]1OC(c2ccc(OCCCO)cc2)=N[C@]1(Cc1ccccc1)C(=O)NCCN1CCOCC1	0.745 (inactive)	0.345	18 (active)	3.55 (inactive)	1.97 (inactive)	1.13 (inactive)	-0.408	-3.16 (inactive)	2.14 (inactive)	0.838
COC(=O)[C@@]1(Cc2ccccc2)[C@H]2c3cc(C(=O)N4CCCC4)n(CCSCCO)c3C[C@H]2CN1C(=O)c1ccccc1	-1.88 (inactive)	0.597	1.5 (inactive)	0.636 (inactive)	0.57 (inactive)	0.691 (inactive)	-0.653	0.957 (inactive)	-0.446 (inactive)	-0.987
O=C1N(CCS(=O)(=O)c2ccccc2)Cc2ccccc2[C@@H]2OC(c3ccc(OCCCO)cc3)=N[C@]12CCS(=O)(=O)c1ccccc1	-0.769 (inactive)	0.568	26 (active)	18.8 (active)	3.14 (inactive)	2.44 (inactive)	-0.355	1.5 (inactive)	2.01 (inactive)	1.96
CC(C)(C)OC(=O)CC[C@]12N=C(c3ccc(OCCCO)cc3)O[C@H]1c1ccccc1N(Cc1ccccc1)C2=O	0.617 (inactive)	0.848	27 (active)	28.2 (active)	4.42 (inactive)	2.09 (inactive)	0.34	3.89 (inactive)	0.102 (inactive)	-1.71
CCOC(=O)C1=C[C@@H](C(C)(C)C)N(S(=O)(=O)c2ccc(C)cc2)[C@H]1c1ccccc1	-0.492 (inactive)	0.407	-0.132 (inactive)	0.457 (inactive)	-0.803 (inactive)	-0.0282 (inactive)	-0.667	-0.707 (inactive)	-0.655 (inactive)	-0.083
O=C1NC(=O)C2C1C=CC(C(O)c1ccccn1)N2Nc1ccc(Cl)cc1Cl (stereo not given)	-0.889 (inactive)	0.121	0.625 (inactive)	0.435 (inactive)	-0.343 (inactive)	0.949 (inactive)	-0.881	-1.39 (inactive)	-4.83 (inactive)	-3.38
